For orientation: AC50 means the midpoint of the concentration-response curve, whichever way the signal moves.

Our source for the outcome and AC50 values is PubChem BioAssay (EPA / NIEHS).

Inconclusive results are not listed. The source made the active and inactive calls. Rule for the calls, unless noted: active = hit-call score of the fitted dose curve at least 0.9, where 1 is the maximum; inactive = score below 0.9.

Assay [1] is described as follows: ATG_PBREM_CIS: Attagene CIS-FACTORIAL HepG2 Assay for human Phenobarbital-responsive Enhancer Module (PBREM) (AID 2282955). As to conditions: HepG2 PBREM cis-reporter, Attagene multiplexed transcription; actives raise or lower the signal. The gist of the method: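 Transfected liver-derived HepG2 cells exposed 24 h; PBREM reporter transcript quantified via RT-PCR and capillary electrophoresis, with activity in either direction referenced to DMSO.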

Assay [2] has as its target Paired box protein Pax-6 (Homo sapiens) (UniProt P26367). Nature of the assay: ATG_Pax6_CIS: Attagene CIS-FACTORIAL HepG2 Assay for human Paired Box 6 (PAX6) (AID 2282956). As to conditions: HepG2 CIS-FACTORIAL PAX6 reporter transcription, RNA readout; actives raise or lower the signal. The essentials:
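Values derive from bidirectional curve fitting of reporter mRNA signal relative to DMSO. HepG2 cells bearing transfected cis-regulated MRTUs were exposed for 24 h; transcripts were read by RT-PCR and capillary electrophoresis.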

Assay [3] is described as follows: ATG_PXRE_CIS: Attagene CIS-FACTORIAL HepG2 Assay for human Pregnane X Receptor Element (PXRE) (AID 2282957). Conditions: HepG2 Attagene CIS-FACTORIAL PXRE reporter, mRNA; actives raise or lower the signal. The essentials:
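Endogenous transcription factor activity in HepG2 was gauged through induction of reporter mRNA driven by a cis-regulating promoter element, sampled 24 h post-treatment. Activity was fitted in both directions against DMSO negative control.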

Assay [4] can be described thus: ATG_PPRE_CIS: Attagene CIS-FACTORIAL HepG2 Assay for human Peroxisome Proliferator-activated Response Element (PPRE) (AID 2282958). As to conditions: HepG2 PPRE cis-element reporter, Attagene transcription factor profiling; actives raise or lower the signal. The essentials:
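Measured endpoint: PPRE-controlled reporter mRNA, detected by RT-PCR and capillary electrophoresis fluorescence, from transiently transfected HepG2 cells 24 h after dosing. Curves fitted in both directions using DMSO baseline.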

Assay [5] is described as follows: ATG_RORE_CIS: Attagene CIS-FACTORIAL HepG2 Assay for human RAR-related Orphan Receptor Element (RORE) (AID 2282959). Conditions: HepG2 Attagene cis-factorial RORE reporter, mRNA; actives raise or lower the signal. The gist of the method:
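Transiently transfected HepG2 reporter cells were treated 24 h. Reporter transcripts were detected by RT-PCR and capillary electrophoresis, with bidirectional fitting against DMSO.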

A short description of assay [6]: ATG_Sox_CIS: Attagene CIS-FACTORIAL HepG2 Assay for human SRY-box transcription factor (SOX) (AID 2282960). Conditions: HepG2 Attagene cis-factorial SOX reporter, mRNA; actives raise or lower the signal. The gist of the method: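 Gain- or loss-of-signal endpoint, fitted bidirectionally with DMSO as negative control. Based on reporter mRNA from transfected HepG2 cells harvested 24 h post-treatment and quantified via RT-PCR and capillary electrophoresis.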

For assay [7], the target named is Transcription factor Sp1 (Homo sapiens) (UniProt P08047). The assay can be described thus: ATG_Sp1_CIS: Attagene CIS-FACTORIAL HepG2 Assay for human Specificity Protein 1 (Sp1) (AID 2282961). As to conditions: HepG2 Sp1 cis-reporter transcription, actives raise or lower the signal. The essentials:
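Endpoint reflects endogenous Sp1 transcriptional activity, not an exogenous fusion protein: HepG2 cells with transfected cis-regulated reporters, 24 h dosing, RT-PCR/capillary electrophoresis mRNA read-out, DMSO-normalised bidirectional fit.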

Assay [8] in a line: ATG_SREBP_CIS: Attagene CIS-FACTORIAL HepG2 Assay for human Sterol Regulatory Element Binding (SREBP) (AID 2282962). As to conditions: HepG2 Attagene cis-factorial SREBP reporter, mRNA; actives raise or lower the signal. The essentials: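 Values derive from bidirectional curve fitting with DMSO as baseline. The underlying measurement is reporter mRNA from cis-element-regulated units in transiently transfected HepG2, quantified by RT-PCR and capillary electrophoresis after 24 h exposure.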

The target of assay [9] is Signal transducer and activator of transcription 3 (Homo sapiens) (UniProt P40763). The assay can be described thus: ATG_STAT3_CIS: Attagene CIS-FACTORIAL HepG2 Assay for human Signal Transducer and Activator of Transcription 3 (STAT3) (AID 2282963). As to conditions: HepG2, Attagene cis-factorial STAT3 reporter transcription; actives raise or lower the signal. The essentials: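 Cis-factorial format: endogenous transcription factors in HepG2 drive transfected reporter units. After 24 h treatment, reporter RNA was reverse-transcribed, amplified, FAM-labelled and HpaI-digested before CE analysis; activity scored in both directions against DMSO.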
Chain of Signal transducer and activator of transcription 3 (Homo sapiens) (P40763 whole entry, looked up): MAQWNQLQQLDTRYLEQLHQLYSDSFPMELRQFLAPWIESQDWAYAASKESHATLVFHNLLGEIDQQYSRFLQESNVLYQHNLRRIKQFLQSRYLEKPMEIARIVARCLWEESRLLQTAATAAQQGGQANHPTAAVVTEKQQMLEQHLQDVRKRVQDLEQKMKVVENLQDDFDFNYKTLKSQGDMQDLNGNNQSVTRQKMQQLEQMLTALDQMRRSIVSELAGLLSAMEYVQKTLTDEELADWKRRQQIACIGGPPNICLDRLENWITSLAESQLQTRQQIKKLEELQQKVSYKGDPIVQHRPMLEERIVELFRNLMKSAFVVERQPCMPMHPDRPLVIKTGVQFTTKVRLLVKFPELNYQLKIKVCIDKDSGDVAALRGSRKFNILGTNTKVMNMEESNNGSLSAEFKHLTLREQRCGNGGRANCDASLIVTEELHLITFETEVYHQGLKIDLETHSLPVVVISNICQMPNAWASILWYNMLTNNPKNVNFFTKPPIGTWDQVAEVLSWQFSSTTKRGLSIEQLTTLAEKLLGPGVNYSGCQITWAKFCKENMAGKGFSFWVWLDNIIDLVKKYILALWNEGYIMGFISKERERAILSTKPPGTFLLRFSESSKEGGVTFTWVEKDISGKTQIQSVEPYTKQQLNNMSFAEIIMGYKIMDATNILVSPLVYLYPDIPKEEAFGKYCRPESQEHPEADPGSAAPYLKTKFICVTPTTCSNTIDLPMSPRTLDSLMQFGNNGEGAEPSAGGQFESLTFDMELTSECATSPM

Assay [10] is described as follows: ATG_TA_CIS: Attagene CIS-FACTORIAL HepG2 Assay for human TA Basal Promoter (AID 2282964). As to conditions: HepG2 Attagene CIS-factorial TA basal promoter reporter; actives raise or lower the signal. The gist of the method:
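Read-out: fluorescent reporter-transcript fragments resolved by capillary electrophoresis after RT-PCR and HpaI digestion. Source: HepG2 cells carrying transiently transfected multi-reporter cis constructs, treated 24 h. Endpoint fitted bidirectionally relative to DMSO.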

Assay [11] is described as follows: ATG_TCF_b_cat_CIS: Attagene CIS-FACTORIAL HepG2 Assay for human T-Cell-Factor with beta-catenin (TCF/b-cat) (AID 2282965). Conditions: HepG2 TCF/beta-catenin cis-reporter transcription, actives raise or lower the signal. The essentials:
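Endogenous TCF/LEF activity read as reporter transcript level via RT-PCR and capillary electrophoresis fluorescence in transfected HepG2, 24 h exposure; gain or loss of signal fitted against DMSO controls.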

Assay [12] in a line: ATG_TAL_CIS: Attagene CIS-FACTORIAL HepG2 Assay for human TAL Basal Promoter (AID 2282966).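 Note: background control endpoint measuring basal TAL promoter reporter mRNA not a specific factor.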 Conditions: HepG2 Attagene cis-factorial TAL promoter reporter; actives raise or lower the signal. The essentials: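 Endogenous transcription-factor activity is sensed in HepG2 cells through transfected cis-promoter reporter constructs. After 24 h dosing, reporter transcripts are quantified by RT-PCR and capillary electrophoresis. Gain or loss of signal is fitted relative to DMSO.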

Assay [13] is described as follows: ATG_TGFb_CIS: Attagene CIS-FACTORIAL HepG2 Assay for human Transforming Growth Factor (TGF) (AID 2282967). As to conditions: HepG2 Attagene CIS TGFb reporter, mRNA transcription; actives raise or lower the signal. The gist of the method: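 Transient MRTU transfection of HepG2 (FuGene 6). Dose 24 h. TriZol RNA, oligo(dT) RT, PCR, 6-FAM primer extension, HpaI cut, CE. Bidirectional fit, DMSO = baseline.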

Assay [14] in a line: ATG_VDRE_CIS: Attagene CIS-FACTORIAL HepG2 Assay for human Vitamin D Receptor Element (VDRE) (AID 2282968). As to conditions: HepG2 VDRE cis-reporter transcription, actives raise or lower the signal. The essentials:
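Measures endogenous factor activity through cis-element-driven reporter transcripts in transiently transfected HepG2. Cells are treated 24 h; reporter mRNA is quantified by RT-PCR and capillary electrophoresis; fitting is bidirectional.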

Assay [15] deals with Nuclear receptor subfamily 1 group I member 3 (Homo sapiens) (UniProt Q14994). The assay can be described thus: ATG_CAR_TRANS: Attagene TRANS-FACTORIAL HepG2 Assay for human Constitutive Androstane Receptor (CAR) (AID 2282969; active = hit-call score of the fitted dose curve at least 0.9, where 1 is the maximum;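 note: activators raise reporter mRNA above DMSO so AC50 marks induction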). Conditions: HepG2 Attagene TRANS-FACTORIAL CAR reporter. The essentials: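 Signal is reporter mRNA induction relative to DMSO, measured 24 h after dosing by RT-PCR with fluorescent primer extension and capillary electrophoresis. Human HepG2 liver cells carried transiently transfected chimeric NR-Gal4/GAL4-UAS reporter constructs.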
Chain of Nuclear receptor subfamily 1 group I member 3 (Homo sapiens) (Q14994 whole entry, looked up, the tested form may be a part): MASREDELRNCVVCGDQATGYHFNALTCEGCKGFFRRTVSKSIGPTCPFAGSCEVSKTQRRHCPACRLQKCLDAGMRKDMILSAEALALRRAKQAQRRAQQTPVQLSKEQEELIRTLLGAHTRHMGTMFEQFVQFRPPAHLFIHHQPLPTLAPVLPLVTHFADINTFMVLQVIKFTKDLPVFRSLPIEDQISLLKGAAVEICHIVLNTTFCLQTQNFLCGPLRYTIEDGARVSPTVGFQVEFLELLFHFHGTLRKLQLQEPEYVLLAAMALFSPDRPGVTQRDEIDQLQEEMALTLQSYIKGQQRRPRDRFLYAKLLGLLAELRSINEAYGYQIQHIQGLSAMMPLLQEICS

Assay [16] has as its target Estrogen receptor (Homo sapiens) (UniProt P03372). The assay can be described thus: ATG_ERa_TRANS: Attagene TRANS-FACTORIAL HepG2 Assay for human Estrogen Receptor alpha (ERa) (AID 2282970; active = hit-call score of the fitted dose curve at least 0.9, where 1 is the maximum). As to conditions: HepG2 Attagene TRANS ERa GAL4 reporter, mRNA. The gist of the method:
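Transfected HepG2 cells carrying GAL4-UAS-driven reporter units were dosed for 24 hours. Total RNA was reverse-transcribed, reporter sequences PCR-amplified, FAM-labelled, HpaI-digested and resolved by capillary electrophoresis. Increases over DMSO control defined activity.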

For assay [17], the target named is X-box-binding protein 1 (Homo sapiens) (UniProt P17861). The assay can be described thus: ATG_Xbp1_CIS: Attagene CIS-FACTORIAL HepG2 Assay for human X-box Binding Protein 1 (XBP1) (AID 2282972). As to conditions: HepG2 XBP1 cis-element reporter, Attagene multiplex; actives raise or lower the signal. The essentials: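 Human hepatoma HepG2, cis-element reporter system, 24 h treatment; mRNA quantified by RT-PCR/CE fluorescence; fit relative to DMSO.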
Chain of X-box-binding protein 1 (Homo sapiens) (P17861 whole entry, looked up): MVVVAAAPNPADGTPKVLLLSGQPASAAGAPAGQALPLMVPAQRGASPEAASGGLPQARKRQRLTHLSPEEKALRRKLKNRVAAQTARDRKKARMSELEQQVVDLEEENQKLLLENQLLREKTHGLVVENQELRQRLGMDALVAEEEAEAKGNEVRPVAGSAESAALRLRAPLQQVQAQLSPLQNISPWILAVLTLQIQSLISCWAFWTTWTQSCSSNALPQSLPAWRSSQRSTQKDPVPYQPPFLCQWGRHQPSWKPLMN

Assay [18] deals with Steroid hormone receptor ERR1 (Homo sapiens) (UniProt P11474). The assay can be described thus: ATG_ERRa_TRANS: Attagene TRANS-FACTORIAL HepG2 Assay for human Estrogen-Related Receptor alpha (ERRa) (AID 2282971; active = hit-call score of the fitted dose curve at least 0.9, where 1 is the maximum). Conditions: HepG2 Attagene TRANS reporter, ERRa transactivation. The essentials:
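HepG2 cells were transiently transfected with multiple GAL4-UAS reporter units, then dosed with compound for 24 h. Total RNA was reverse-transcribed, reporter cDNA PCR-amplified and fluorescently labelled, and fragments resolved by capillary electrophoresis; induction was compared with DMSO.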

Assay [19] is described as follows: ATG_M_19_TRANS: Attagene TRANS-FACTORIAL HepG2 Assay for M19 Transcription Factor (Internal Marker) (AID 2282974; active = hit-call score of the fitted dose curve at least 0.9, where 1 is the maximum). Conditions: HepG2 Attagene TRANS-FACTORIAL M19 internal marker reporter. The gist of the method:
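Using RT-PCR and capillary electrophoresis, reporter mRNA from transiently transfected human HepG2 cells was quantified following 24 h exposure; activity was fitted in the positive direction against DMSO.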

Assay [20] in a line: ATG_GAL4_TRANS: Attagene TRANS-FACTORIAL HepG2 Assay for GAL4 (Internal Marker) (AID 2282976; active = hit-call score of the fitted dose curve at least 0.9, where 1 is the maximum). As to conditions: HepG2 Attagene TRANS GAL4 internal marker reporter. The gist of the method: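 Fluorescence from capillary electrophoresis of labelled RT-PCR products quantifies reporter mRNA induction after 24 h dosing of HepG2 cells carrying transfected GAL4-UAS reporter transcription units. Vehicle DMSO serves as baseline.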

Chain of Transcription factor Sp1 (Homo sapiens) (P08047 whole entry, looked up, the tested form may be a part): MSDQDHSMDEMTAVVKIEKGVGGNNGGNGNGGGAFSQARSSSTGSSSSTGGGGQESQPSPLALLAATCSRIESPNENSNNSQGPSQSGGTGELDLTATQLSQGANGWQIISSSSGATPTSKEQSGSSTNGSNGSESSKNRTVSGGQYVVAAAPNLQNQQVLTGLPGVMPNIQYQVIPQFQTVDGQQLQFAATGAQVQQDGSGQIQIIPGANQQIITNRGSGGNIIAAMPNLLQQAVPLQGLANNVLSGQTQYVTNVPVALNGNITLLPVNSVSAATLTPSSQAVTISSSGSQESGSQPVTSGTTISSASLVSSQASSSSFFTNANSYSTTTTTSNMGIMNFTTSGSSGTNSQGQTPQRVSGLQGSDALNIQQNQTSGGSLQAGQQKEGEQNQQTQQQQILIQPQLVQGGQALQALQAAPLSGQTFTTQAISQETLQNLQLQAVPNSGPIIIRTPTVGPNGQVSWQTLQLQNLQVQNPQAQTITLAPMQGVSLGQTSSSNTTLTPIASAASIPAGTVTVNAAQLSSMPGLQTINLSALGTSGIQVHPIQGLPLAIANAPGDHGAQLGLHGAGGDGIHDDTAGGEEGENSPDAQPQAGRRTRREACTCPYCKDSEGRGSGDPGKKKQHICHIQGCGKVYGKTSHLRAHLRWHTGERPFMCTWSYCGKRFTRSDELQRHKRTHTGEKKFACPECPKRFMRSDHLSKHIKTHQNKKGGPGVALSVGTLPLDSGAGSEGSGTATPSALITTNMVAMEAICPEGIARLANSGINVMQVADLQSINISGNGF
Chain of Estrogen receptor (Homo sapiens) (P03372 whole entry, looked up, the tested form may be a part): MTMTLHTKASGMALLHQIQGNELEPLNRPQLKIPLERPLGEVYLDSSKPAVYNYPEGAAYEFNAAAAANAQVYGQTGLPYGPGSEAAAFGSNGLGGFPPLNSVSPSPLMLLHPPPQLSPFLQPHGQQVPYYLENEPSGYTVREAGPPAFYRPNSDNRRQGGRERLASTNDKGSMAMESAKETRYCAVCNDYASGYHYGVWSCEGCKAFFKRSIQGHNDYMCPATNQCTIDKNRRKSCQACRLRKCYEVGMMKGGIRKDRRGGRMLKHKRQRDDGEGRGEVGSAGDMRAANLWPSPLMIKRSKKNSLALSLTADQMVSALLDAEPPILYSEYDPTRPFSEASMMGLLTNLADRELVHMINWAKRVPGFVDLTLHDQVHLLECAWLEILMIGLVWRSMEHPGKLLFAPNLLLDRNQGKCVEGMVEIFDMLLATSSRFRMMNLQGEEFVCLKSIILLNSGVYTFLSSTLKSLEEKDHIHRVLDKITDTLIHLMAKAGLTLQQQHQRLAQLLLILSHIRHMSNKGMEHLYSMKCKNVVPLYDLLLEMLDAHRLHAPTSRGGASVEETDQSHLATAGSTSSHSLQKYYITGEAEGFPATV
Chain of Paired box protein Pax-6 (Homo sapiens) (P26367 whole entry, looked up): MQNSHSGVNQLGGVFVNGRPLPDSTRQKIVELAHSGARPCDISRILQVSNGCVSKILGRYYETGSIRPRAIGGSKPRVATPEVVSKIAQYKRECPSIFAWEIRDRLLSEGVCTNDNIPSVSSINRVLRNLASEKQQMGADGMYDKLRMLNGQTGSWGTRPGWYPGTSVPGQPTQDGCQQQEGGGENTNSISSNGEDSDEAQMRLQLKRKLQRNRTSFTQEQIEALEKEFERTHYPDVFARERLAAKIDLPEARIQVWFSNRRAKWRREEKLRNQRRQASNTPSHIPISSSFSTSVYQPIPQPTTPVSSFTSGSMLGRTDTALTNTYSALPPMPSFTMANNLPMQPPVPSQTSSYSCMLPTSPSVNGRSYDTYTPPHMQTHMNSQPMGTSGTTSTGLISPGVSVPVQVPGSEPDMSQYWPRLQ
Chain of Steroid hormone receptor ERR1 (Homo sapiens) (P11474 whole entry, looked up, the tested form may be a part): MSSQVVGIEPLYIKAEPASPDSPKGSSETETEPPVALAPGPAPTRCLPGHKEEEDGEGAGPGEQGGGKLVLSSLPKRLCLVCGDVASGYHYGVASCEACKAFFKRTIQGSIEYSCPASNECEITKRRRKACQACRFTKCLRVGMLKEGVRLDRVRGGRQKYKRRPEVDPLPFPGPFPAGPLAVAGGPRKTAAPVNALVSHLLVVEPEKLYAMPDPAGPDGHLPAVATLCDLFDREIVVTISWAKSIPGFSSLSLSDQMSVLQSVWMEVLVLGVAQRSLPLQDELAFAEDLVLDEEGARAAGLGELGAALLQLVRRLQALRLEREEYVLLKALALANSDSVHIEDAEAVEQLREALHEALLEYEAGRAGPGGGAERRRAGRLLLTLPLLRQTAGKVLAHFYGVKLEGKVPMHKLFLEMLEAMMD

Consider `CCc1cc(Cc2cc(CC)c(N)c(CC)c2)cc(CC)c1N`, for which the result in [1], in assay [4], in [5], in assay [7], in [9] and in assay [10] was inactive. Besides, the call in assay [13], in assay [15] and in [16] was inactive. Also, the AC50 in [2] was 33.4 µM (active); in [3], 1.1 µM (active); in [6], 29.3 µM (active); in assay [8] it was 3.95 µM (active); in assay [11], 33.4 µM (active); in assay [12], 53.4 µM (active). Also, the figures for the AC50 in assay [14] and in assay [17] were 11.6 µM (active) and 38.3 µM (active), respectively.
Turning to `CC(C)(C)c1cc(CCC(=O)OCC(COC(=O)CCc2cc(C(C)(C)C)c(O)c(C(C)(C)C)c2)(COC(=O)CCc2cc(C(C)(C)C)c(O)c(C(C)(C)C)c2)COC(=O)CCc2cc(C(C)(C)C)c(O)c(C(C)(C)C)c2)cc(C(C)(C)C)c1O`, the outcome in [1], in assay [2], in assay [4], in assay [5], in assay [6] and in assay [7] was inactive. For the same compound, the compound was classed as inactive in assay [8], in [9], in assay [10], in assay [11], in assay [12] and in assay [13]. The compound was called inactive in assay [15] and in [17]. For the same compound, the AC50 in assay [3] is 21.3 µM (active); in assay [16], 21.8 µM (active).
Turning to `FC(F)(F)C(F)(F)C(F)(F)C(F)(F)C(F)(F)C(F)(F)C(F)(F)CCI`, the result in [1], in assay [2], in [3], in assay [4], in [5] and in assay [6] was inactive. For the same compound, the outcome in assay [7], in assay [8], in [9], in assay [10], in assay [12] and in [13] was inactive. The result in [14], in [18], in assay [17], in assay [19] and in [20] was inactive. Also, the AC50 in [16] is 24.5 µM (active).
